These results are taken from the supplement of paper PMC3545927.

Some of the results follow. How many sequences the whole screen found active is unknown.

This assay concerns the target furin, P09958. In words: furin cleavage Z-score vs untreated control; higher = more cleavage, active = 3.5 or more, inactive = 1 or less, 8 variable residues between constant flanks. The essentials:
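Abundance of DNA freed from bead-bound 8-mer peptide–cDNA fusions by purified furin was measured as sequencing read counts after PCR adapter tagging. Cutting ran 7.5, 15 or 30 min in 0.01 ml of 50 mM HEPES pH 7.5 with CaCl2 and NaCl at 1:10 enzyme:substrate. The cleavage Z-score expresses these log counts against furin-free reactions after lowess adjustment and median absolute deviation scaling.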

Chain of furin, P09958 (P09958 whole entry, the tested form may be a part): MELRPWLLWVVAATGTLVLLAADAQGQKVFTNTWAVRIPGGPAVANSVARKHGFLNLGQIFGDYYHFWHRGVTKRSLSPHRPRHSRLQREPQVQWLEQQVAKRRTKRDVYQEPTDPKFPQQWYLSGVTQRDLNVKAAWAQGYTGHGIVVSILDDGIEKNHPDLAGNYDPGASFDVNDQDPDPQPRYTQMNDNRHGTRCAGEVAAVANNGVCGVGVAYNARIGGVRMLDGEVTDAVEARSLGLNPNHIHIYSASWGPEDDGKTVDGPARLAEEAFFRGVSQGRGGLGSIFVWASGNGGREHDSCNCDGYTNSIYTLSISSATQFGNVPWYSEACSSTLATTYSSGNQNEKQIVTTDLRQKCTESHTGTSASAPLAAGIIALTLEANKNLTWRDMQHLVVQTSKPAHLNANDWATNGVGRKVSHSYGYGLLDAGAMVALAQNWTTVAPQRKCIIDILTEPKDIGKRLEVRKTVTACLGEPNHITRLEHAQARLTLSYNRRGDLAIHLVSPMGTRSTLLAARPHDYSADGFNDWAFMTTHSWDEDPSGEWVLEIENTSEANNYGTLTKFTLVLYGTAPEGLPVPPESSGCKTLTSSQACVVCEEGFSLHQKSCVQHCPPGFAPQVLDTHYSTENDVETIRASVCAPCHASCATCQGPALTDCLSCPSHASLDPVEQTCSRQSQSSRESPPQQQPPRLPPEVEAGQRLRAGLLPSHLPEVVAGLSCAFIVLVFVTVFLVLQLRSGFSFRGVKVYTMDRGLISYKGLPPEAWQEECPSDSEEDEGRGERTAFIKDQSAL

CAEVICHRPSAGNASASA [HC2344]: the “furin cleavage Z-score” value runs as follows: (7.5 min) -0.36 (inactive); (15 min) -0.916 (inactive); (30 min) 1.17.
For CALTPCSGSWAGNASASA [HC1825] the same measures were -0.28 (inactive), -0.817 (inactive) and -0.734 (inactive).
The matching figures for CARQNRWKRQAGNASASA [FS-956]: 13.6 (active), 16.1 (active) and 9.49 (active).
For CARQNREKRFAGNASASA [FS-493] the same measures were 8.07 (active), 9.73 (active) and 9.9 (active).
In the case of CARQNRSVRLAGNASASA [FS-1916], the “furin cleavage Z-score” value is 2.12 (7.5 min), 3.53 (active) (15 min) and 4 (active) (30 min).
The matching figures for CATELDGVRLAGNASASA [HC1222]: -1.97 (inactive), -0.317 (inactive) and -1.04 (inactive).
The matching figures for CAVEIRQVGDAGNASASA [HC1206]: -0.56 (inactive), -1.09 (inactive) and -1.86 (inactive).
The matching figures for CARHKRGRGDAGNASASA [FS-1714]: 0.301 (inactive), 2.2 and 1.5.
As to CARHLREVGDAGNASASA [FS-1715], the “furin cleavage Z-score” value (7.5 min) came to 2.58, the “furin cleavage Z-score” value (15 min) is 3.76 (active) and the “furin cleavage Z-score” value (30 min) was 3.94 (active).
Take CARQNRGFRAAGNASASA [FS-3040]: the “furin cleavage Z-score” value reads like this: (7.5 min) -0.161 (inactive); (15 min) 0.266 (inactive); (30 min) 0.111 (inactive).
The matching figures for CAETAGARLVAGNASASA [HC829]: 1.45, 1.12 and -1.04 (inactive).
Take CAAASCGGVVAGNASASA [HC568]: the “furin cleavage Z-score” value is -0.496 (inactive) (7.5 min), -0.825 (inactive) (15 min) and 0.0661 (inactive) (30 min).
For CAVVCCSMNYAGNASASA [HC2081] the same measures were -0.198 (inactive), -1.19 (inactive) and -1.03 (inactive).
For CALFYHHKFNAGNASASA [HC381] the same measures were -0.625 (inactive), -2.1 (inactive) and -0.731 (inactive).
Take CARHLRNVYAAGNASASA [FS-2940]: the “furin cleavage Z-score” value was 0.638 (inactive) (7.5 min), -0.594 (inactive) (15 min) and 1.3 (30 min).
As for CARHLRANMTAGNASASA [FS-2939], the “furin cleavage Z-score” value (7.5 min) was -0.54 (inactive), the “furin cleavage Z-score” value (15 min) was -1.02 (inactive) and the “furin cleavage Z-score” value (30 min) was -1.63 (inactive).
For CARHLREKRFAGNASASA [FS-706] the same measures were 6.75 (active), 9.12 (active) and 10.1 (active).
For the sequence CAMEDCSQHLAGNASASA [HC1711], the “furin cleavage Z-score” value was 0.722 (inactive) (7.5 min), 2.02 (15 min) and 1.16 (30 min).
For CAIITSLTGRAGNASASA [HC682] the same measures were -0.473 (inactive), 0.458 (inactive) and 0.0661 (inactive).
For CARLEVVTSTAGNASASA [HC2273] the same measures were 0.609 (inactive), 1.11 and -1.08 (inactive).
Regarding CARLARFADGAGNASASA [FS-2429], the “furin cleavage Z-score” value by setting is: (7.5 min) -1.13 (inactive); (15 min) 2.8; (30 min) 0.514 (inactive).
The matching figures for CARNARIVHLAGNASASA [FS-1755]: 0.861 (inactive), 0.108 (inactive) and -0.00636 (inactive).
Regarding CARNARHADGAGNASASA [FS-3002], the “furin cleavage Z-score” value is, setting by setting: (7.5 min) 3.28; (15 min) 5.44 (active); (30 min) 3.84 (active).
Turning to CARNARNVSQAGNASASA [FS-3003], the “furin cleavage Z-score” value is, setting by setting: (7.5 min) 4.25 (active); (15 min) 6.14 (active); (30 min) 5.98 (active).
In the case of CAAQPGYPWPAGNASASA [HC199], the “furin cleavage Z-score” value (7.5 min) is 0.109 (inactive), the “furin cleavage Z-score” value (15 min) is 0.367 (inactive) and the “furin cleavage Z-score” value (30 min) is 0.143 (inactive).
The matching figures for CAEYPVGSQLAGNASASA [HC1237]: -1.22 (inactive), -1.49 (inactive) and -1.3 (inactive).
The matching figures for CAVEKRGVHEAGNASASA [FS-1813]: -1.62 (inactive), -0.803 (inactive) and -0.675 (inactive).
Take CARQKRSIHEAGNASASA [FS-3036]: the “furin cleavage Z-score” value (7.5 min) was 9.78 (active), the “furin cleavage Z-score” value (15 min) was 11 (active) and the “furin cleavage Z-score” value (30 min) is 9.29 (active).
For CASTPCSAHEAGNASASA [HC2572] the same measures were -0.869 (inactive), -0.151 (inactive) and 0.67 (inactive).
For CARQTRSSTEAGNASASA [FS-2174] the same measures were 0.51 (inactive), 2.13 and 2.17.
For CARQKRSINLAGNASASA [FS-2587] the same measures were 7.01 (active), 6.9 (active) and 10.1 (active).
Take CARQKRSMEEAGNASASA [FS-3260]: the “furin cleavage Z-score” value is, setting by setting: (7.5 min) 7.94 (active); (15 min) 7.89 (active); (30 min) 8.14 (active).
Turning to CARVNRSVHEAGNASASA [FS-2244], the “furin cleavage Z-score” value (7.5 min) was 0.826 (inactive), the “furin cleavage Z-score” value (15 min) is 3.34 and the “furin cleavage Z-score” value (30 min) is 3.78 (active).
For CAREFDEMEEAGNASASA [HC1012], the “furin cleavage Z-score” value (7.5 min) was -0.916 (inactive), the “furin cleavage Z-score” value (15 min) is -1.39 (inactive) and the “furin cleavage Z-score” value (30 min) was -1.93 (inactive).
